Inconclusive results are not listed. Active and inactive are the calls of the source. Rule for the calls, unless noted: active = hit-call score of the fitted dose curve at least 0.9, where 1 is the maximum; inactive = score below 0.9.
What was measured:
[1] = target: Peroxisome proliferator-activated receptor gamma (Homo sapiens) (UniProt P37231); assay: OT_PPARg_PPARgSRC1_0480: Odyssey Thera (OT) 8-hour Protein-Complementation Assay for Peroxisome Proliferator-activated Receptor Gamma / SRC-1 Co-activator (AID 2283387; active = hit-call score of the fitted dose curve at least 0.9, where 1 is the maximum;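 note: nuclear to cytoplasmic split Venus YFP fluorescence ratio reporting PPARg SRC-1 interaction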)
How it was run: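 Protein-fragment complementation of split Venus YFP reports PPARg/SRC-1 interaction in HEK293T (transfected 48 h before treatment), exposed 8 h. Readout: N/C fluorescence ratio at 488 nm from imaging, Draq5 for segmentation, positive fit relative to DMSO.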

[2] = target: Peroxisome proliferator-activated receptor gamma (Homo sapiens) (UniProt P37231); assay: OT_PPARg_PPARgSRC1_1440: Odyssey Thera (OT) 24-hour Protein-Complementation Assay for Peroxisome Proliferator-activated Receptor Gamma/ SRC-1 Co-activator (AID 2283388; active = hit-call score of the fitted dose curve at least 0.9, where 1 is the maximum;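 note: nuclear to cytoplasmic ratio of reconstituted Venus YFP fluorescence in fixed imaged cells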)
How it was run: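 Readout is the 488 nm N/C fluorescence ratio from fixed, Draq5-stained HEK293T cells after 24 h compound exposure. Cells carried transiently transfected PPARg and SRC-1 fused to Venus fragments, transfected 48 h before treatment.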

[3] = CEETOX_H295R_OHPROG: CeeTox H295R High-throughput Steroidogenesis Assay for OH-Progesterone (OHPROG) (AID 2283435); conditions: actives raise or lower the signal
How it was run: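 Human adrenocortical H295R cells, passage 10 or lower, were treated with chemical for 48 h after forskolin priming, and hormone output in the medium was quantified by LC-MS/MS.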

[4] = CEETOX_H295R_ANDR: CeeTox H295R High-throughput Steroidogenesis Assay for Androstenedione (ANDR) (AID 2283436); conditions: actives raise or lower the signal
How it was run: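 Medium from 48 h chemical-treated H295R adrenal cells was extracted with MTBE and androstenedione measured by LC-MS/MS. Activity was fit in both directions relative to DMSO. Cytotoxic concentrations were re-tested after dilution until MTT viability reached ≥70%.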

[5] = CEETOX_H295R_CORTIC: CeeTox H295R High-throughput Steroidogenesis Assay for Corticosterone (CORTIC) (AID 2283437); conditions: actives raise or lower the signal
How it was run: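 Medium corticosterone was quantified by tandem mass spectrometry following 48 hours of chemical exposure (0.1% DMSO) in human H295R cells previously stimulated 48 hours with 10 uM forskolin. Viability checked by MTT; chemicals diluted and retested when viability fell below 70%.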

[6] = CEETOX_H295R_CORTISOL: CeeTox H295R High-throughput Steroidogenesis Assay for Cortisol (AID 2283438); conditions: actives raise or lower the signal;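 note: cortisol secreted into medium quantified by LC-MS/MS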
How it was run: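 Steroidogenesis in H295R, per modified OECD 456: 48 h forskolin (10 uM), then 48 h exposure, 0.1% DMSO. Cortisol by extraction and tandem MS; viability by MTT (570/650 nm); cytotoxic chemicals diluted and re-tested.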

[7] = CEETOX_H295R_DOC: CeeTox H295R High-throughput Steroidogenesis Assay for DOC (AID 2283439); conditions: actives raise or lower the signal
How it was run: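 H295R, fsk 10 uM ×48 h pre, cmpd ×48 h (0.1% DMSO). Media → MTBE extr. → LC-MS/MS, DOC. Bidirectional fit vs DMSO; MTT viability same wells, re-test diluted if <70%.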

[8] = CEETOX_H295R_ESTRADIOL: CeeTox H295R High-throughput Steroidogenesis Assay for Estradiol (AID 2283440); conditions: actives raise or lower the signal;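 note: estradiol secreted into medium quantified by LC-MS/MS after dansyl derivatisation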
How it was run: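 Estradiol in spent medium measured by LC-MS/MS after dansyl chloride derivatisation. Forskolin-primed (10 uM, 48 h) human adrenal H295R cells received test chemical 48 h at 0.1% DMSO; concentrations lowered until MTT viability >/=70%.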

[9] = CEETOX_H295R_ESTRONE: CeeTox H295R High-throughput Steroidogenesis Assay for Estrone (AID 2283441); conditions: actives raise or lower the signal;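 note: estrone secreted into medium measured by LC-MS/MS after dansyl derivatization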
How it was run: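 Forskolin-stimulated H295R cells are treated 48 h with chemical, and estrone in the medium is measured by LC-MS/MS. Activity is fitted in both directions relative to DMSO controls, with chemicals diluted until MTT viability reaches at least 70%.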

[10] = CEETOX_H295R_PROG: CeeTox H295R High-throughput Steroidogenesis Assay for Progesterone (PROG) (AID 2283442); conditions: actives raise or lower the signal
How it was run: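 Progesterone secreted by human H295R cells was measured by LC-MS/MS following 48 h chemical exposure at 0.1% DMSO, preceded by 48 h forskolin (10 uM) stimulation. Same-well MTT viability; cytotoxic concentrations diluted 10- or 100-fold and retested.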

[11] = read-out: Tumor necrosis factor receptor superfamily member 6 (Homo sapiens) (UniProt P25445); assay: LTEA_HepaRG_FAS: Life Technologies and Expression Analysis (LTEA) Assay for Fas cell surface death receptor (FAS) using HepaRG (AID 2283447); conditions: mRNA level, 48 h; actives raise or lower the signal
How it was run: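 FAS transcript level was measured by TaqMan qRT-PCR against three housekeeping genes after 48 h chemical exposure. Cells were HepaRG, 0.5% DMSO vehicle, with a top concentration of 100 uM and half-log dilutions over eight points, in duplicate.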

[12] = read-out: Fatty acid synthase (Homo sapiens) (UniProt P49327); assay: LTEA_HepaRG_FASN: Life Technologies and Expression Analysis (LTEA) Assay for Fatty Acid Synthase (FASN) using HepaRG (AID 2283448); conditions: mRNA level, 48 h; actives raise or lower the signal;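 for AC50: differentiated human HepaRG liver cells in serum-free induction medium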
How it was run: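 In human HepaRG cultures, 48 h chemical exposure (up to 100 uM, 0.5% DMSO) preceded TaqMan qRT-PCR of FASN.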

[13] = read-out: Cyclin D2 (CCND2), CCND2 (gene 894); assay: LTEA_HepaRG_CCND2: Life Technologies and Expression Analysis (LTEA) Assay for Cyclin D2 (CCND2) using HepaRG (AID 2283449); conditions: mRNA level, 48 h; actives raise or lower the signal
How it was run: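 CCND2 transcript levels, quantified by qRT-PCR and normalised to three housekeeping genes, were fitted bidirectionally against 0.5% DMSO. HepaRG cultures were dosed 48 h in duplicate with an 8-point half-log series up to 100 uM.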

[14] = read-out: Cyclin Dependent Kinase Inhibitor 1A (CDKN1A), CDKN1A (gene 1026); assay: LTEA_HepaRG_CDKN1A: Life Technologies and Expression Analysis (LTEA) Assay for Cyclin Dependent Kinase Inhibitor 1A (CDKN1A) using HepaRG (AID 2283450); conditions: mRNA level, 48 h; actives raise or lower the signal
How it was run: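 Expression quantified by Fluidigm qRT-PCR with ACTB, GAPDH and POLR2A normalization, fitted bidirectionally against 0.5% DMSO. Cells: HepaRG, plated 48 h then treated 48 h in serum-free induction medium, top concentration 100 uM with half-log dilutions.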

[15] = read-out: Cyclin D1 (CCND1), CCND1 (gene 595); assay: LTEA_HepaRG_CCND1: Life Technologies and Expression Analysis (LTEA) Assay for Cyclin D1 (CCND1) using HepaRG (AID 2283451); conditions: mRNA level, 48 h; actives raise or lower the signal
How it was run: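 Expression of CCND1 was quantified by qRT-PCR on Fluidigm arrays using ACTB, GAPDH and POLR2A as reference genes. HepaRG cultures, plated 48 h beforehand, were dosed for 48 h at up to 100 uM (half-log, 8 points) in 0.5% DMSO.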

[16] = read-out: catalase (CAT), CAT (gene 847); assay: LTEA_HepaRG_CAT: Life Technologies and Expression Analysis (LTEA) Assay for catalase (CAT) using HepaRG (AID 2283452); conditions: mRNA level, 48 h; actives raise or lower the signal
How it was run: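 Expression of CAT was quantified by TaqMan qRT-PCR with ACTB/GAPDH/POLR2A normalization after 48 h chemical exposure of HepaRG. Eight-point half-log series, top 100 uM, in 0.5% DMSO; gain or loss fitted against vehicle.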

[17] = read-out: flavin-containing dimethylaniline monooxygenases 3 (FMO3), FMO3 (gene 2328); assay: LTEA_HepaRG_FMO3: Life Technologies and Expression Analysis (LTEA) Assay for flavin-containing dimethylaniline monooxygenases 3 (FMO3) using HepaRG (AID 2283453); conditions: mRNA level, 48 h; actives raise or lower the signal;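 for AC50: differentiated human HepaRG liver cells in serum-free induction medium; FMO3 transcript by TaqMan qRT-PCR normalized to ACTB GAPDH and POLR2A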
How it was run: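 Eight-point concentration-response in serum-free HepaRG cultures (top 100 uM, 0.5% DMSO, 48 h). Read-out: FMO3 mRNA level normalized to three endogenous control genes, fitted bidirectionally versus vehicle.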

[18] = read-out: Cytochrome P450 (CYP1A1), CYP1A1 (gene 1543); assay: LTEA_HepaRG_CYP1A1: Life Technologies and Expression Analysis (LTEA) Assay for Cytochrome P450 (CYP1A1) using HepaRG (AID 2283454); conditions: mRNA level, 48 h; actives raise or lower the signal
How it was run: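 CYP1A1 transcript levels measured by Fluidigm qRT-PCR against three housekeeping genes, 48 h after chemical dosing of human HepaRG cells (highest concentration 100 uM, half-log steps, 0.5% DMSO vehicle). Gain or loss of signal fitted relative to DMSO.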

[19] = read-out: CFLAR gene, CFLAR (gene 8837); assay: LTEA_HepaRG_CFLAR: Life Technologies and Expression Analysis (LTEA) Assay for CFLAR gene using HepaRG (AID 2283455); conditions: mRNA level, 48 h; actives raise or lower the signal
How it was run: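 Transcript level by qRT-PCR (normalized to ACTB, GAPDH and POLR2A) after 48 h chemical exposure of HepaRG cells, top concentration 100 uM with half-log steps, 0.5% DMSO vehicle, duplicates; fitted bidirectionally against DMSO baseline.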

[20] = read-out: Forkhead box O1 (FOXO1), FOXO1 (gene 2308); assay: LTEA_HepaRG_FOXO1: Life Technologies and Expression Analysis (LTEA) Assay for Forkhead box O1 (FOXO1) using HepaRG (AID 2283456); conditions: mRNA level, 48 h; actives raise or lower the signal
How it was run: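 FOXO1 transcript quantified by qRT-PCR after 48 h chemical exposure (top 100 uM, half-log steps, 0.5% DMSO) of HepaRG cells, housekeeping-normalized (ACTB/GAPDH/POLR2A). Changes fitted in both directions relative to vehicle.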

Measured: AC50

Sequence of Peroxisome proliferator-activated receptor gamma (Homo sapiens) (P37231 whole entry, looked up, the tested form may be a part): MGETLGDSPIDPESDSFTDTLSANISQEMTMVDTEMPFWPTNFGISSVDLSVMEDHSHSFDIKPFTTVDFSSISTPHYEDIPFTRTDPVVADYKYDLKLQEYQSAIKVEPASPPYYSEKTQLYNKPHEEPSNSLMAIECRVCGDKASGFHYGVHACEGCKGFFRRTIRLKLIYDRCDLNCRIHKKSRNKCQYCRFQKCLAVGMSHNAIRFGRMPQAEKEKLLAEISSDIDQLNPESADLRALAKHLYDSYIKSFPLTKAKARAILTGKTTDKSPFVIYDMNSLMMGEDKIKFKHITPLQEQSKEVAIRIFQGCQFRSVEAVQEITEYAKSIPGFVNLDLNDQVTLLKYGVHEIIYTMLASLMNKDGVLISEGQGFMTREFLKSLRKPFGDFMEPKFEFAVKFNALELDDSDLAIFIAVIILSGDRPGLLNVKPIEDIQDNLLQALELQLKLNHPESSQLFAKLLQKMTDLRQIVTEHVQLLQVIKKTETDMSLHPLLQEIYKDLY
Sequence of Fatty acid synthase (Homo sapiens) (P49327 whole entry, looked up): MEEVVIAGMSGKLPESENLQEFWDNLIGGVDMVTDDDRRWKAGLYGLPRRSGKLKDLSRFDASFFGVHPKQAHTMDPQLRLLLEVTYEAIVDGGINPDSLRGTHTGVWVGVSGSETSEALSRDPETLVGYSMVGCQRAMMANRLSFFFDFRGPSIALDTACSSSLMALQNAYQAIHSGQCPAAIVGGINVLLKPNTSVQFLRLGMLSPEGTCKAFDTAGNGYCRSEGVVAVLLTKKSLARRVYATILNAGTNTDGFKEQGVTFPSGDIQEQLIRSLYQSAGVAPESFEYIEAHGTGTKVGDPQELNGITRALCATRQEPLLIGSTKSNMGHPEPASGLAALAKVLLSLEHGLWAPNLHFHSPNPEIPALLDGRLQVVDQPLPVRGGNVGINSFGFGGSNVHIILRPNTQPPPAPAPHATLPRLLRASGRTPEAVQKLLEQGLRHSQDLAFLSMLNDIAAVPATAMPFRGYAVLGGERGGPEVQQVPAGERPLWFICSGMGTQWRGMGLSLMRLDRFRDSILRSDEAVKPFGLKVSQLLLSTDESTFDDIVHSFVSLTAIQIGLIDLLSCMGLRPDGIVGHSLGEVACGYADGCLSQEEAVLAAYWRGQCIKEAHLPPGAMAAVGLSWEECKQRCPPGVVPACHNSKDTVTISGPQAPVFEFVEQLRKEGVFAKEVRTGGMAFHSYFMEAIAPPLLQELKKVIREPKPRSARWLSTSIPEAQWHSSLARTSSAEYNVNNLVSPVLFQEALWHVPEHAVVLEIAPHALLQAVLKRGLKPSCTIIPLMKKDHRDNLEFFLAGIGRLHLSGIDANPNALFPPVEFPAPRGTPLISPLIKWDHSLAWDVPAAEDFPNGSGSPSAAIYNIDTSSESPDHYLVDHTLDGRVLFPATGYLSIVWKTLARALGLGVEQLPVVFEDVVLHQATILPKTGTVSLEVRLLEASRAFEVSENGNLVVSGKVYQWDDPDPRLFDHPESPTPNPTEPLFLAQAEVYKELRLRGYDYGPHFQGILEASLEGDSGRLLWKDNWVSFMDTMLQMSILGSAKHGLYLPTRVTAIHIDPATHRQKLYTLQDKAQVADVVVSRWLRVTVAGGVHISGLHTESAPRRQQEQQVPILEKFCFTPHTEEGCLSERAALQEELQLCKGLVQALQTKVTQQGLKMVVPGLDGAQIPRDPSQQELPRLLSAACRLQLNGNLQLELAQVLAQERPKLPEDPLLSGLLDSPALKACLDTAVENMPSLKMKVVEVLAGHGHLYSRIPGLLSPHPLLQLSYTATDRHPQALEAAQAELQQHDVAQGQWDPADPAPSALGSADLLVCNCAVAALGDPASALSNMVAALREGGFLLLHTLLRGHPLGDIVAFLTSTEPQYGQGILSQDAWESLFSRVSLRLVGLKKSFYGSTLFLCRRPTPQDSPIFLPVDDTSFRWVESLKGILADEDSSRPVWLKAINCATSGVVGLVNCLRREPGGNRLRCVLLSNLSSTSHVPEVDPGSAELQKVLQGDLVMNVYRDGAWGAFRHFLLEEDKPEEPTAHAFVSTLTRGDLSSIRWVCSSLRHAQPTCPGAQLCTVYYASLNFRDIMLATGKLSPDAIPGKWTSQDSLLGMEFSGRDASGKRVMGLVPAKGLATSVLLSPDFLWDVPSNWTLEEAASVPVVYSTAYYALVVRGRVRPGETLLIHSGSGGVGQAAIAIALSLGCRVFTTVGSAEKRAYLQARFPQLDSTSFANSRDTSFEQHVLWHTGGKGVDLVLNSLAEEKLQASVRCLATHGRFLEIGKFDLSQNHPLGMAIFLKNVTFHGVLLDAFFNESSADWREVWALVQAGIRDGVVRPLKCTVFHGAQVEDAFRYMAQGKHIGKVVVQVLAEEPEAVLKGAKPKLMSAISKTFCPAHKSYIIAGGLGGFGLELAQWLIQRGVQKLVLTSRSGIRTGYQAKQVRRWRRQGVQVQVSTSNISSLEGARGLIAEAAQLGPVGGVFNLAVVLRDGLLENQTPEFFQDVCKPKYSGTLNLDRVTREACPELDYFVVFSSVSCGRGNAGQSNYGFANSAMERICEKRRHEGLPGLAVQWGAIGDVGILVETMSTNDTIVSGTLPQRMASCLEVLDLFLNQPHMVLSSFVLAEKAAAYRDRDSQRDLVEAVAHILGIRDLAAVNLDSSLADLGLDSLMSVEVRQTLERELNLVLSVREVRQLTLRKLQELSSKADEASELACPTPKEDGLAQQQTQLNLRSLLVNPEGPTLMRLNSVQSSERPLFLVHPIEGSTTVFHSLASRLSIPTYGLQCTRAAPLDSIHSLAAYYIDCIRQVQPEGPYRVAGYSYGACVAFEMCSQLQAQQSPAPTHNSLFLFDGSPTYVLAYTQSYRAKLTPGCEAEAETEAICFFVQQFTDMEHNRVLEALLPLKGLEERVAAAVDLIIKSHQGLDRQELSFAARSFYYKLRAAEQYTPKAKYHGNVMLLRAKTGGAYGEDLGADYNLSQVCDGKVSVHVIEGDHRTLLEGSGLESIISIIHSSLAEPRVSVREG

O=C(NC(=O)c1c(F)cccc1F)Nc1cc(Cl)c(OC(F)(F)C(F)F)c(Cl)c1
active: [12] 50 µM | [17] 50 µM | [18] 3.34 µM
inactive: all other assays above

Cc1cccc(C)c1N
active: [18] 51.8 µM
not listed: [4] | [20]
inactive: all other assays above

Clc1ccc(C(Cl)(Cl)Cl)cc1
inactive: [1] | [2] | [11] | [12] | [13] | [14] | [15] | [16] | [17] | [18] | [19]

CCC(C)(CC)c1cc(NC(=O)c2c(OC)cccc2OC)on1
active: [12] 33.8 µM | [18] 10.2 µM
not listed: [4] | [5] | [6] | [7] | [8] | [9]
inactive: all other assays above

Source: PubChem BioAssay (EPA / NIEHS)
